In the supplement of paper PMC10849652:
Targets with a hit are over-represented here; the source holds about 8,800 in all. About 0.5% of all pairs of compound and target were hits.

What was measured:
Test in all cases: log2 fold change, soluble protein after heating vs DMSO (PISA); higher = thermal stabilisation; K562 lysate, 10 uM; active = over 0.2 and 3.5 SD of the protein, either way, in both replicates (recomputed)
vemurafenib = compound: CCCS(=O)(=O)Nc1ccc(F)c(C(=O)c2c[nH]c3ncc(-c4ccc(Cl)cc4)cc23)c1F [vemurafenib]
Procedure, shortened: (§1)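 To prepare the extract, K562 pellets were dounce-homogenised in PBS pH 7.4 with 1 mM MgCl2, giving crude material at 1 mg/mL protein. This was treated with 10 μM compound for 30 min, then heated in aliquots for 3 min over 48°C-58°C before pooling and addition of NP-40 to 0.5% at 4°C. Centrifugation at 21,000xg for 90 min left soluble protein in the supernatant, which TMTpro 16plex LC-MS/MS quantified with equalised channel sums. Results are log-two fold changes in thermal stability compared with solvent controls, from duplicates.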

[1] = compound: CCCS(=O)(=O)Nc1ccc(F)c(C(=O)c2c[nH]c3ncc(Cl)cc23)c1F
Procedure, shortened: as §1

barasertib = compound: CCN(CCCOc1ccc2c(Nc3cc(CC(=O)Nc4cccc(F)c4)[nH]n3)ncnc2c1)CCOP(=O)(O)O [barasertib]
Procedure, shortened: as §1

[2] = compound: CC[C@@H]1C(=O)N(C)c2cnc(Nc3ccc(C(=O)NC4CCN(C)CC4)cc3OC)nc2N1C1CCCC1
Procedure, shortened: as §1

volasertib = compound: CC[C@@H]1C(=O)N(C)c2cnc(Nc3ccc(C(=O)N[C@H]4CC[C@H](N5CCN(CC6CC6)CC5)CC4)cc3OC)nc2N1C(C)C [volasertib]
Procedure, shortened: as §1

[3] = compound: CCn1c(C(=O)N(C2CC2)C2CC2)cc2c3c(ncn3C)c(Nc3cc(C)n(C)n3)nc21
Procedure, shortened: as §1

[4] = compound: CCn1cc(-c2ccnc3[nH]c(-c4cccc(CN(C)C)c4)cc23)c(-c2ccc(NC(=O)N(C)C)cc2)n1
Procedure, shortened: as §1

[5] = compound: CN1CCC(CNc2ccc3ncc(-c4cccc(OC(F)(F)F)c4)n3n2)CC1
Procedure, shortened: as §1

saracatinib = compound: CN1CCN(CCOc2cc(OC3CCOCC3)c3c(Nc4c(Cl)ccc5c4OCO5)ncnc3c2)CC1 [saracatinib]
Procedure, shortened: as §1

sotrastaurin = compound: CN1CCN(c2nc(C3=C(c4c[nH]c5ccccc45)C(=O)NC3=O)c3ccccc3n2)CC1 [sotrastaurin]
Procedure, shortened: as §1

alvocidib = compound: CN1CC[C@H](c2c(O)cc(O)c3c(=O)cc(-c4ccccc4Cl)oc23)[C@H](O)C1 [alvocidib]
Procedure, shortened: as §1

Tubastatin A = compound: CN1CCc2c(c3ccccc3n2Cc2ccc(C(=O)NO)cc2)C1 [Tubastatin A]
Procedure, shortened: as §1

[6] = compound: CNC(=O)C1=CC=CC=C1NC2=NC(=NC=C2Cl)NC3=C(C=C(C=C3)N4CCOCC4)OC
Procedure, shortened: as §1

defactinib = compound: CNC(=O)c1ccc(Nc2ncc(C(F)(F)F)c(NCc3nccnc3N(C)S(C)(=O)=O)n2)cc1 [defactinib]
Procedure, shortened: as §1

[7] = compound: CNc1nc(-c2ccc3c(N)n[nH]c3c2)cc(N2C[C@@H](C(=O)NC3CCCCC3)CC[C@H]2C)n1
Procedure, shortened: as §1

encorafenib = compound: COC(=O)N[C@@H](C)CNc1nccc(-c2cn(C(C)C)nc2-c2cc(Cl)cc(NS(C)(=O)=O)c2F)n1 [encorafenib]
Procedure, shortened: as §1

[8] = compound: COC(=O)[C@H](CCSC)NC(=O)C1=C(C=C(C=C1)NC[C@H](CS)N)C2=CC=CC=C2
Procedure, shortened: as §1

alisertib = compound: COc1cc(Nc2ncc3c(n2)-c2ccc(Cl)cc2C(c2c(F)cccc2OC)=NC3)ccc1C(=O)O [alisertib]
Procedure, shortened: as §1

[9] = compound: COc1cc2nc(-c3cc(F)ccc3O)nc(N[C@@H]3CNC[C@H]3C(C)(C)O)c2cc1OC
Procedure, shortened: as §1

gefitinib = compound: COc1cc2ncnc(Nc3ccc(F)c(Cl)c3)c2cc1OCCCN1CCOCC1 [gefitinib]
Procedure, shortened: as §1

Measured: log2 fold change

REXO4 (UniProt Q9GZR2)
Sequence of UniProt Q9GZR2 (Q9GZR2 whole entry, looked up): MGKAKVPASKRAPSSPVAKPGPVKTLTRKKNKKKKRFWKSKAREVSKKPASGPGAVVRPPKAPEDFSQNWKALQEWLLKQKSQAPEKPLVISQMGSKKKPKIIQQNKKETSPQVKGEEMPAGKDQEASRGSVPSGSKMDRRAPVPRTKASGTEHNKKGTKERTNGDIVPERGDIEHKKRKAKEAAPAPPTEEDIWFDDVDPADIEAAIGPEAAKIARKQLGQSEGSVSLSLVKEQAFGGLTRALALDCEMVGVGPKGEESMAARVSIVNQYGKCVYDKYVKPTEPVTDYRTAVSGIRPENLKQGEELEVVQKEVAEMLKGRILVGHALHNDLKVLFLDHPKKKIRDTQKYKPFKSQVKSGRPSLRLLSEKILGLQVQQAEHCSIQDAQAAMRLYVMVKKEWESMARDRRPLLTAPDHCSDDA
active: [4] 0.452
inactive: vemurafenib -0.018 | [1] 0.007 | barasertib 0.088 | [2] 0.013 | volasertib -0.034 | [3] 0 | [5] -0.184 | saracatinib -0.002 | sotrastaurin 0.013 | alvocidib 0.089 | Tubastatin A -0.108 | [6] 0.026 | defactinib 0.013 | [7] 0.032 | encorafenib -0.007 | [8] 0.08 | alisertib -0.008 | [9] 0.024 | gefitinib -0.029

RIPK1 (UniProt Q13546)
Sequence of UniProt Q13546 (Q13546 whole entry, looked up): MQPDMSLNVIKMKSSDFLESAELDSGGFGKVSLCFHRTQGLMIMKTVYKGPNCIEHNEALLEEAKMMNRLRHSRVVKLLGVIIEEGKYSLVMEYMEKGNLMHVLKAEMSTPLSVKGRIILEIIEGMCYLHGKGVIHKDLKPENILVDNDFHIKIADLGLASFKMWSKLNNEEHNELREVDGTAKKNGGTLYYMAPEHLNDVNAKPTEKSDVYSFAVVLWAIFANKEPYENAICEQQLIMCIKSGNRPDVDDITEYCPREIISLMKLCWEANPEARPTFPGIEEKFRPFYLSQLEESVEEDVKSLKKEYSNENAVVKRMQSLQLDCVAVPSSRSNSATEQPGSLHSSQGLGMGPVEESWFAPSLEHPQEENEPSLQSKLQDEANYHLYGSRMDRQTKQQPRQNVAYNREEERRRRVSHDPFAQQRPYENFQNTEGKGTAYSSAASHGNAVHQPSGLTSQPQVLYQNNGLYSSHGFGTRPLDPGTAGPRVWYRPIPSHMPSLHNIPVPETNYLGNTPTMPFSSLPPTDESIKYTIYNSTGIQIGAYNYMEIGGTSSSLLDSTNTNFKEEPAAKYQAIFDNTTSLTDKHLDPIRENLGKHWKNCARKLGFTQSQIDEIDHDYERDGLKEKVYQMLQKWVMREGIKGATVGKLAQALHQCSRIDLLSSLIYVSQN
inactive: vemurafenib -0.053 | [1] 0.027 | barasertib 0.01 | [2] -0.026 | volasertib -0.066 | [3] 0.027 | [4] -0.019 | [5] -0.013 | saracatinib 0.016 | sotrastaurin -0.045 | alvocidib 0.001 | Tubastatin A -0.108 | [6] 0.044 | defactinib 0.065 | [7] 0.035 | encorafenib -0.017 | [8] 0.025 | alisertib -0.025 | [9] -0.016 | gefitinib 0.042

RFC3 (UniProt P40938)
Sequence of UniProt P40938 (P40938 whole entry, looked up): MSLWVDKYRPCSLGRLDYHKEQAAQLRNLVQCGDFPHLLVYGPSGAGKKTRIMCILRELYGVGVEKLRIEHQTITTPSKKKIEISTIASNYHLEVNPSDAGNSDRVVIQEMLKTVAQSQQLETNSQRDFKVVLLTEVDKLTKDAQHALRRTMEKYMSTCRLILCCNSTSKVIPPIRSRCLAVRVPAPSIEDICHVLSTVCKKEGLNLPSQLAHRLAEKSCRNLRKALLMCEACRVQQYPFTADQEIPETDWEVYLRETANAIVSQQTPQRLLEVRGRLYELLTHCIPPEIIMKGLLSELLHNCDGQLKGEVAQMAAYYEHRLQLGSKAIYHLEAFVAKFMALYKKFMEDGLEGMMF
inactive: vemurafenib 0.021 | [1] 0.025 | barasertib 0.046 | [2] -0.033 | volasertib -0.065 | [3] 0.013 | [4] 0.133 | [5] 0.001 | saracatinib 0.001 | sotrastaurin 0.039 | alvocidib -0.008 | Tubastatin A -0.142 | [6] 0.024 | defactinib 0.036 | [7] -0.014 | encorafenib 0.002 | [8] -0.005 | alisertib 0.007 | [9] 0.029 | gefitinib -0.075

RCC1 isoform 2 (UniProt P18754)
Sequence of UniProt P18754 (P18754 whole entry, looked up): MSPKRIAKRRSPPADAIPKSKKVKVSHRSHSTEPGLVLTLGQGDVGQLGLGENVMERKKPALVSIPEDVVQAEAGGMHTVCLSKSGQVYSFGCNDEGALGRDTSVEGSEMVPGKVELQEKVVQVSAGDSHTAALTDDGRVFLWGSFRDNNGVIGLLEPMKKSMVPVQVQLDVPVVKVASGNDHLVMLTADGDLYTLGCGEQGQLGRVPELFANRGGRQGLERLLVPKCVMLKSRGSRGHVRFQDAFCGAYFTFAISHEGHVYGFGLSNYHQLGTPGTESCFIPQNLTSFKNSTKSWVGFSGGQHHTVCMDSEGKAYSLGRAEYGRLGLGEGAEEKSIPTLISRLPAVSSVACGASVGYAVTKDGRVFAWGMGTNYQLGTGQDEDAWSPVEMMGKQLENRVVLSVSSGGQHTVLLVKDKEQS
inactive: vemurafenib 0.049 | [1] 0.018 | barasertib -0.008 | [2] -0.114 | volasertib -0.066 | [3] 0.027 | [4] -0.105 | [5] -0.046 | saracatinib -0.021 | sotrastaurin 0.001 | alvocidib 0.012 | Tubastatin A -0.168 | [6] 0.018 | defactinib 0.055 | [7] -0.007 | encorafenib 0.006 | [8] 0.151 | alisertib 0.006 | [9] -0.017 | gefitinib -0.003

RABL3 (UniProt Q5HYI8)
Sequence of UniProt Q5HYI8 (Q5HYI8 whole entry, looked up): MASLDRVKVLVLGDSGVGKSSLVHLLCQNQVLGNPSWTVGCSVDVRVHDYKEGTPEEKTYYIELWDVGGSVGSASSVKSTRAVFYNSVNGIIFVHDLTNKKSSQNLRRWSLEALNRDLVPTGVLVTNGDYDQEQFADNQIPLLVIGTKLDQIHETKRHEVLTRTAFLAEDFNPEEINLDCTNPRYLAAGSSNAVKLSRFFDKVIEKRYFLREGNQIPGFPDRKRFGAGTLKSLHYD
inactive: vemurafenib 0.043 | [1] 0.024 | barasertib 0.033 | [2] -0.072 | volasertib -0.045 | [3] 0.632 | [4] -0.045 | [5] -0.032 | saracatinib 0.018 | sotrastaurin 0.069 | alvocidib -0.023 | Tubastatin A -0.193 | [6] 0.154 | defactinib 0 | [7] -0.021 | encorafenib 0.02 | [8] -0.01 | alisertib -0.036 | [9] -0.038 | gefitinib 0.005

RPS18 (UniProt P62269)
inactive: vemurafenib 0.006 | [1] 0.022 | barasertib -0.007 | [2] -0.014 | volasertib 0.018 | [3] 0.009 | [5] 0.063 | saracatinib 0.002 | sotrastaurin 0 | alvocidib -0.057 | Tubastatin A 0.04 | [6] -0.021 | defactinib 0.016 | [7] 0.025 | encorafenib -0.022 | [8] 0.054 | alisertib 0.013 | [9] 0.001 | gefitinib -0.032
active: [4] -0.219

RANBP2 (UniProt P49792)
inactive: vemurafenib -0.031 | [1] 0.015 | barasertib 0.043 | [2] -0.022 | volasertib -0.048 | [3] 0.026 | [4] -0.019 | [5] -0.031 | saracatinib 0.018 | sotrastaurin 0.015 | alvocidib -0.001 | Tubastatin A -0.169 | [6] 0.011 | defactinib 0.004 | [7] -0.041 | encorafenib 0.038 | [8] 0.042 | alisertib -0.01 | [9] 0 | gefitinib -0.013

RABGGTB (UniProt P53611)
inactive: vemurafenib -0.022 | [1] 0.058 | barasertib 0.096 | [2] -0.034 | volasertib 0.008 | [3] -0.031 | [4] 0.151 | [5] -0.033 | saracatinib -0.017 | sotrastaurin 0.037 | alvocidib -0.015 | Tubastatin A -0.043 | [6] -0.025 | defactinib 0.031 | [7] -0.021 | encorafenib 0.044 | [8] 0.065 | alisertib 0.005 | [9] 0.002 | gefitinib -0.002

RPS26P11 (UniProt Q5JNZ5)
active: [4] -0.688
inactive: vemurafenib 0.012 | [1] -0.01 | barasertib -0.03 | [2] 0.041 | volasertib 0.017 | [3] 0.02 | [5] 0.224 | saracatinib 0.009 | sotrastaurin 0.05 | alvocidib -0.216 | Tubastatin A 0.038 | [6] -0.064 | defactinib 0.011 | [7] 0.02 | encorafenib 0.007 | [8] 0.006 | alisertib -0.006 | [9] -0.032 | gefitinib -0.056

RNASEL (UniProt Q05823)
inactive: vemurafenib -0.004 | [1] 0.053 | barasertib 0.077 | [2] -0.017 | volasertib -0.103 | [3] 0.012 | [4] -0.006 | [5] -0.025 | saracatinib -0.011 | sotrastaurin 0.024 | alvocidib 0.054 | Tubastatin A -0.094 | [6] -0.034 | defactinib -0.02 | [7] 0.012 | encorafenib 0.029 | [8] 0.144 | alisertib -0.074 | [9] -0.035 | gefitinib 0.061

RASA3 (UniProt Q14644)
inactive: vemurafenib -0.008 | [1] 0.009 | barasertib 0.107 | [2] -0.1 | volasertib -0.082 | [3] -0.058 | [4] 0.105 | [5] 0.298 | saracatinib -0.003 | sotrastaurin 0.048 | alvocidib -0.089 | Tubastatin A -0.246 | [6] 0 | defactinib 0.052 | [7] -0.118 | encorafenib -0.005 | [8] 0.082 | alisertib -0.006 | [9] 0.032 | gefitinib -0.043

RPLP0P6 (UniProt Q8NHW5)
inactive: vemurafenib -0.002 | [1] 0.012 | barasertib -0.121 | [2] 0.009 | volasertib -0.009 | [3] -0.02 | [4] -0.011 | [5] 0.017 | saracatinib -0.011 | sotrastaurin -0.02 | alvocidib -0.018 | Tubastatin A 0.015 | [6] -0.001 | defactinib -0.014 | [7] 0.023 | encorafenib 0.001 | [8] 0.018 | alisertib 0.004 | [9] 0.023 | gefitinib -0.019

RBMX (UniProt P38159)
Sequence of UniProt P38159 (P38159 whole entry, looked up): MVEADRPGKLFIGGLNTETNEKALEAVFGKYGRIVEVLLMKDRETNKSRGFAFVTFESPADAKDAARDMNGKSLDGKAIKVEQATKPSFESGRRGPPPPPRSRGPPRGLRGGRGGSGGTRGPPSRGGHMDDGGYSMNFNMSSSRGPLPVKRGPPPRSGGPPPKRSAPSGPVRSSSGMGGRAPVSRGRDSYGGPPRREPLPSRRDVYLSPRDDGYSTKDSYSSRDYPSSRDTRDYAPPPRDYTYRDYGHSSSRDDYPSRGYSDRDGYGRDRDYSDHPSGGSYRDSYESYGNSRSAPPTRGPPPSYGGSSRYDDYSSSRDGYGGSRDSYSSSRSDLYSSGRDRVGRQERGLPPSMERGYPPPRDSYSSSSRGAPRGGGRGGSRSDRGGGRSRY
inactive: vemurafenib -0.058 | [1] 0.013 | barasertib -0.026 | [2] -0.012 | volasertib -0.02 | [3] 0.067 | [4] -0.007 | [5] 0.009 | saracatinib -0.031 | sotrastaurin -0.014 | alvocidib -0.003 | Tubastatin A -0.03 | [6] -0.042 | defactinib 0.023 | [7] -0.022 | encorafenib 0.021 | [8] -0.068 | alisertib 0.002 | [9] 0.013 | gefitinib 0.023

SCML2 (UniProt Q9UQR0)
inactive: vemurafenib 0.033 | [1] -0.006 | barasertib -0.028 | [2] -0.007 | volasertib -0.018 | [3] 0.02 | [4] 0.033 | [5] 0.032 | saracatinib 0.064 | sotrastaurin -0.067 | alvocidib 0.006 | Tubastatin A -0.204 | [6] 0.031 | defactinib -0.03 | [7] -0.035 | encorafenib 0.01 | [8] 0.18 | alisertib 0.025 | [9] -0.016 | gefitinib -0.053

SEC16A isoform 5 (UniProt O15027)
Sequence of UniProt O15027 (O15027 whole entry, looked up): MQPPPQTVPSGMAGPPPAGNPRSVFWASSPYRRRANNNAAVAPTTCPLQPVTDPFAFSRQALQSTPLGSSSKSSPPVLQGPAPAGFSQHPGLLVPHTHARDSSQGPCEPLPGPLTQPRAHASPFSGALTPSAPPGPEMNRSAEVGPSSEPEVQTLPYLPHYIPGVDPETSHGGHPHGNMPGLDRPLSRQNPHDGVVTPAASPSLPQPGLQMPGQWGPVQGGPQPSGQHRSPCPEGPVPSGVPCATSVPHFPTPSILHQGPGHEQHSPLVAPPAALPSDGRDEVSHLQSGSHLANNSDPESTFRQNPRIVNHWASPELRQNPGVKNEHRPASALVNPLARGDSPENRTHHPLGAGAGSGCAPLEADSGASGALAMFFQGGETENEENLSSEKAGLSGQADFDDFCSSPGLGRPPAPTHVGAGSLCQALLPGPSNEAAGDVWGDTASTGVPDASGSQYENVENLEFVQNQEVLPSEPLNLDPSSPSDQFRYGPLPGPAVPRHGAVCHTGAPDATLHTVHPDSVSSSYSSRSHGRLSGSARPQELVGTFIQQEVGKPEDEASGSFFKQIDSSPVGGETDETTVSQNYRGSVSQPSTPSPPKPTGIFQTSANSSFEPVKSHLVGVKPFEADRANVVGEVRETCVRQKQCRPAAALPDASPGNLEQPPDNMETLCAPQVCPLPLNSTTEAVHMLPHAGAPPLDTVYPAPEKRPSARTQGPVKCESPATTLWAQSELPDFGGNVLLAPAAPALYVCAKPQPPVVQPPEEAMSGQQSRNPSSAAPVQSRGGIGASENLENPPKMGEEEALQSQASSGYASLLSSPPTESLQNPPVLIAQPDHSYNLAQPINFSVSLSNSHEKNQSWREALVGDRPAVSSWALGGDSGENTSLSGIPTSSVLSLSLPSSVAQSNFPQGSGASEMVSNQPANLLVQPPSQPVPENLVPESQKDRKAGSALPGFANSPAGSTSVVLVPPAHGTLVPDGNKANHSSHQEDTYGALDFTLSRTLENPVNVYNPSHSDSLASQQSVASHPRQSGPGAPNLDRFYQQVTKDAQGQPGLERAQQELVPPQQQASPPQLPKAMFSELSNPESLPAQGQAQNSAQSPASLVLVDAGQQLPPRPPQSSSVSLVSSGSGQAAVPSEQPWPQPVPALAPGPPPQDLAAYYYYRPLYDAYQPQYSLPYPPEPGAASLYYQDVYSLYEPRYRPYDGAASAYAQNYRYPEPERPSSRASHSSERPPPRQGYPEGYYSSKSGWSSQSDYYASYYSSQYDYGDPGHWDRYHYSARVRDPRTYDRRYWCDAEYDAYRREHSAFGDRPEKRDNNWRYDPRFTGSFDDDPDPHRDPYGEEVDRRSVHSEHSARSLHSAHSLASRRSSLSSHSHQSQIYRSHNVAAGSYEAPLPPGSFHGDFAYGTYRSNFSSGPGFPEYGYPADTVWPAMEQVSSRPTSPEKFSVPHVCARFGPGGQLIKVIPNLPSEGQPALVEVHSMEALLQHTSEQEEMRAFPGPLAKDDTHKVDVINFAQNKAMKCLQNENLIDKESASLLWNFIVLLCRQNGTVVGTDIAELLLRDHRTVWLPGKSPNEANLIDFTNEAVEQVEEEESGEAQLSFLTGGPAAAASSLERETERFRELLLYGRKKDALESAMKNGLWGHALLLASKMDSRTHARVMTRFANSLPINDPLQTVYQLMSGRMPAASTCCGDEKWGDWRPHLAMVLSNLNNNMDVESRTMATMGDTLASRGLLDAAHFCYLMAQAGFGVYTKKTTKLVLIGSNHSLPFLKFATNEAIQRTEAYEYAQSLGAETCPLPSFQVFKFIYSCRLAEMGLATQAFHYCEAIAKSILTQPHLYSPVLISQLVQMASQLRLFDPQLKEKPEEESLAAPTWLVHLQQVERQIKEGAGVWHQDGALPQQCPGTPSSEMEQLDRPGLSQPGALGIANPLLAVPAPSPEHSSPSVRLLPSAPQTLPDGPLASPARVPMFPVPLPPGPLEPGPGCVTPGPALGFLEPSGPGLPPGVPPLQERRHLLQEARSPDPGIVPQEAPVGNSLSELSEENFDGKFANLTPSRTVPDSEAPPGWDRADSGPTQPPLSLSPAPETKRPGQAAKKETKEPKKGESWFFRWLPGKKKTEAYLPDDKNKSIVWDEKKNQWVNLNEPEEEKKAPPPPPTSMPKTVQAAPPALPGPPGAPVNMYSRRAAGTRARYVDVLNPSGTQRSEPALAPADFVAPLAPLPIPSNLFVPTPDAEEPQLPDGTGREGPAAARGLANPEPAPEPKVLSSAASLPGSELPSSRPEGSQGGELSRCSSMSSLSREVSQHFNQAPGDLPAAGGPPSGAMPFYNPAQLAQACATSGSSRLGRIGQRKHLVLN
inactive: vemurafenib 0.03 | [1] 0.019 | barasertib 0.021 | [2] 0.038 | volasertib -0.028 | [3] 0.006 | [4] 0.008 | [5] -0.037 | saracatinib 0.013 | sotrastaurin -0.01 | alvocidib -0.005 | Tubastatin A -0.09 | [6] 0.011 | defactinib -0.014 | [7] -0.002 | encorafenib 0.011 | [8] 0.01 | alisertib -0.001 | [9] 0.013 | gefitinib 0.014

RHOA (UniProt P61586)
Sequence of UniProt P61586 (P61586 whole entry, looked up): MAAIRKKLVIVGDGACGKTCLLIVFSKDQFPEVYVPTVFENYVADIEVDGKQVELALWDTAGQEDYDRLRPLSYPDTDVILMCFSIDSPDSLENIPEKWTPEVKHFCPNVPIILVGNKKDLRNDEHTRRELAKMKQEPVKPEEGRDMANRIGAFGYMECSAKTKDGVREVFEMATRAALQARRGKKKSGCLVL
inactive: vemurafenib 0.003 | [1] -0.005 | barasertib -0.07 | [2] 0.069 | volasertib 0.009 | [3] 0.042 | [5] -0.06 | saracatinib 0.009 | sotrastaurin 0 | alvocidib 0.093 | Tubastatin A -0.078 | [6] 0.087 | defactinib -0.029 | [7] -0.003 | encorafenib -0.042 | [8] -0.046 | alisertib 0.072 | [9] 0.029 | gefitinib 0.078
active: [4] 0.45
